PubChem BioAssay (EPA / NIEHS)
Results filed as inconclusive are left out. Calls of active or inactive are those of the source. The calls were made as follows: active = hit-call score of the fitted dose curve at least 0.9, where 1 is the maximum; inconclusive = response in the unintended direction; inactive = score below 0.9.

Assay: CCTE_Harrill_HTTr_CellCount_MCF7: CCTE's Cell Proliferation Assessment for the High-Throughput Transcriptomics (HTTr) Platform, Harrill Lab (AID 2284012);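 also: cells exposed to compound for six hours; intended direction is loss of nuclei count meaning fewer cells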
Description: This is a cell-based assay that evaluates cell viability and cell growth using high content imaging to count the number of Hoechst-labeled nuclei that are present in an assay well in 384-well format.This is a cell-based assay that evaluates cell viability and cell growth in MCF-7 cells. This was part of a full screening experiment. High content imaging is used to count the number of Hoechst-labeled nuclei that are present in an assay well in 384-well format.The assay component endpoint CCTE_Harrill_HTTr_CellCount_MCF7 was analyzed with bidirectional fitting relation to DMSO as the negative control and baseline of activity. Using a type of viability reporter, loss-of-signal activity can be used to understand changes in cell count. To generalize the intended target to other relatable targets, this assay endpoint is annotated to cell cycle, where the subfamily is cell count.
Chemicals were tested in MCF7 cells in an eight point dilution series with a six hour exposure duration.

outcome, inactive:
Cc1ccc(N)c(S(=O)(=O)O)c1
CC(C)(C)CC(C)(C)c1ccc(OCCOCC[N+](C)(C)Cc2ccccc2)cc1
c1ccc(CCc2ccccc2)cc1
C[C@@H]1CCN(C(=O)[C@H](CCCN=C(N)N)NS(=O)(=O)c2cccc3c2NC[C@H](C)C3)[C@@H](C(=O)O)C1
CC(=O)CC(=O)Nc1ccccc1
CCCC1O[C@@H]2C[C@H]3[C@@H]4CCC5=CC(=O)C=C[C@]5(C)[C@H]4[C@@H](O)C[C@]3(C)[C@]2(C(=O)CO)O1 (stereo not given in full)
CC(C=O)Cc1ccc(C(C)(C)C)cc1 (stereo not given)
OCCc1ccccc1
C[C@H]1C[C@@H](O)CC(C)(C)C1
C[C@H]1O[C@@H](O[C@H]2[C@@H](O)C[C@H](O[C@H]3[C@@H](O)C[C@H](O[C@H]4CC[C@@]5(C)[C@H](CC[C@@H]6[C@@H]5C[C@@H](O)[C@]5(C)[C@@H](C7=CC(=O)OC7)CC[C@]65O)C4)O[C@@H]3C)O[C@@H]2C)C[C@H](O)[C@@H]1O
CCCCCCCCCC(=O)OC
CS(=O)(=O)OCCCCOS(C)(=O)=O
CC(C)(CO)[C@@H](O)C(=O)NCCC(=O)O
O=CCc1ccccc1
COc1ccc(COC(C)=O)cc1
CC1(C)O[C@@H]2[C@@H](CO[C@@]3(COS(N)(=O)=O)OC(C)(C)O[C@@H]23)O1
OCc1cccc(Oc2ccccc2)c1
CN(C)CCOC(C)(c1ccccc1)c1ccccn1 (stereo not given)
CC(O)C1CCCCC1 (stereo not given)
CN1C(=O)c2ccccc2C1=O
C=C(C)[C@H]1CC=C(C)C(=O)C1
N[C@@H](Cc1cc(I)c(Oc2cc(I)c(O)c(I)c2)c(I)c1)C(=O)O
CC(CN=Cc1ccccc1O)N=Cc1ccccc1O (stereo not given)
Clc1ccc(C(c2ccccc2Cl)C(Cl)Cl)cc1 (stereo not given)
CS(=O)(=O)c1ccc(Cl)cc1
Cc1[nH]c(=O)c(C#N)cc1-c1ccncc1
C=CCOC(=O)CCCCCC
O=C(O)c1cccnc1C(=O)O
CC(C)C[C@H](NC(=O)OCC1c2ccccc2-c2ccccc21)C(=O)O
CN(C)CCOc1ccc(/C(=C(/CCCl)c2ccccc2)c2ccccc2)cc1
O=P(O)(O)O
Cc1ccc(S(N)(=O)=O)cc1
O=[N+]([O-])c1cccc(Cl)c1
CC(C)c1ccccc1O
CCCCCCOC(=O)CCC
ON=C1CCCCC1
C1=CC2C3C=CC(C3)C2C1 (stereo not given)
CCC(C)=O
CCc1ccc(O)cc1

AC50, active:
[O-]n1ccccc1=S.[O-]n1ccccc1=S.[Zn+2] 50 µM
